Results: PubChem BioAssay (NCI)
About 79,000 compounds went through this panel and 15% of them were active in at least one assay; those are over-represented in the sample as a whole. Unmarked numbers belong to inactive results. Calls of active or inactive are those of the source. Rule as the data show it: active = growth inhibition above about 70%; inactive = the rest.

Assays:
[1] = NCI Yeast Anticancer Drug Screen. Data for the rad50 strain (AID 155);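 also: 0% = growth of vehicle-only cultures of the same strain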; details: S. cerevisiae rad50 strain growth inhibition, active compounds read high
In short: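 DNA repair mutant yeast, compound exposure, growth read-out; inhibition is taken relative to vehicle.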

[2] = NCI Yeast Anticancer Drug Screen. Data for the mec2-1 strain (AID 157); details: S. cerevisiae mec2-1 strain, active compounds read high
In short: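 Growth inhibition is read against vehicle-treated controls after compound exposure of the mec2-1 yeast strain, which is defective in DNA damage repair or cell cycle control.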

[3] = NCI Yeast Anticancer Drug Screen. Data for the sgs1 mgt1 strain (AID 161);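 also: 0% = growth of cultures given vehicle only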; details: S. cerevisiae sgs1 mgt1 strain, active compounds read high
In short: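 Compounds are added to genetically altered yeast, and growth is compared with cultures given vehicle alone to give percent inhibition.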

[4] = NCI Yeast Anticancer Drug Screen. Data for the cln2 rad14 strain (AID 165);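 also: 0% = growth equal to vehicle treated cultures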; details: S. cerevisiae cln2 rad14 strain, active compounds read high
In short: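 Growth inhibition, relative to vehicle-treated controls, is the read-out. The test organism is a yeast strain with defined genetic alterations, cln2 rad14.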

[5] = NCI Yeast Anticancer Drug Screen. Data for the bub3 strain (AID 167); details: S. cerevisiae bub3 mutant strain, active compounds read high
In short: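 In this screen, a yeast mutant lacking normal mitotic checkpoint function is challenged with compound. Relative growth versus vehicle gives the inhibition value.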

[6] = NCI Yeast Anticancer Drug Screen. Data for the mlh1 rad18 strain (AID 175); details: S. cerevisiae mlh1 rad18 strain growth inhibition, active compounds read high
In short: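 Cells of a genetically altered yeast strain, deficient in DNA damage repair, were treated with compound. Their growth was then compared with that of vehicle-treated cultures to give inhibition.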

[7] = at 5.0 µM (retest, dose inferred, filed as 0.5)
[8] = at 50.0 µM (retest, dose inferred, filed as 5.0)

Row | SMILES | growth inhibition [1, 7] | growth inhibition [1, 8] | growth inhibition ([1]; at 50.0 µM) | growth inhibition [2, 7] | growth inhibition [2, 8] | growth inhibition ([2]; at 50.0 µM) | growth inhibition [3, 7] | growth inhibition [3, 8] | growth inhibition ([3]; at 50.0 µM) | growth inhibition [4, 7] | growth inhibition [4, 8] | growth inhibition ([4]; at 50.0 µM) | growth inhibition [5, 7] | growth inhibition [5, 8] | growth inhibition ([5]; at 50.0 µM) | growth inhibition [6, 7] | growth inhibition [6, 8] | growth inhibition ([6]; at 50.0 µM)
1 | O=C(c1ccccc1)c1cc(CN(CCCl)CCCl)c(O)cc1O | 0% | 32% | 54.3% | -17% | 43% | 17.9% | 7% | 75% (active) | 43% | -2% | -1% | 13.2% | -6% | -4% | 29.3% | 11% | 86% (active) | 80.3% (active)
2 | CC1=C[C@H]2O[C@H]3C[C@H]4OC(=O)/C=C\C=C\C(=O)OCC[C@@H](C)C(O)C(=O)OC[C@@]2(CC1)[C@@]4(C)[C@]31CO1 (stereo partly drawn) | 99% (active) | 98% (active) | 93.5% (active) | 99% (active) | 99% (active) | 95% (active) | 100% (active) | 99% (active) | 95% (active) | 99% (active) | 98% (active) | 93.2% (active) | 99% (active) | 99% (active) | 94.3% (active) | 99% (active) | 98% (active) | 93.5% (active)
3 | N#C[S-].[La+3].c1cnc2c(c1)ccc1cccnc12.c1cnc2c(c1)ccc1cccnc12.c1cnc2c(c1)ccc1cccnc12 | 97% (active) | 98% (active) | 91.9% (active) | 99% (active) | 99% (active) | 94.4% (active) | 99% (active) | 99% (active) | 93.5% (active) | 95% (active) | 98% (active) | 92.7% (active) | 99% (active) | 99% (active) | 92.1% (active) | 98% (active) | 98% (active) | 91.3% (active)
4 | CC(C)CCC(=O)OC1CCC2(C)C(=CCC3C2CCC2(C)C(O)CCC32)C1 (stereo not drawn) | 16% | 23% | 42% | -2% | 5% | -1.95% | 5% | 27% | 36.4% | 0% | 5% | 19.2% | 2% | 15% | 3.95% | -2% | 43% | 72.6% (active)
5 | CC(=O)Nc1ccc([As](O[As](c2ccc(NC(C)=O)cc2)c2ccc([N+](=O)[O-])cc2)c2ccc([N+](=O)[O-])cc2)cc1 (stereo not drawn) | 99% (active) | 100% (active) | 98.7% (active) | 99% (active) | 100% (active) | 99.7% (active) | 100% (active) | 99% (active) | 99.5% (active) | 99% (active) | 99% (active) | 99.3% (active) | 99% (active) | 99% (active) | 99.4% (active) | 99% (active) | 99% (active) | 99% (active)
6 | COc1cc(/C=C\[N+](=O)[O-])ccc1O | 87% (active) | 99% (active) | 99.2% (active) | 53% | 100% (active) | 99.6% (active) | 34% | 99% (active) | 99.5% (active) | 21% | 100% (active) | 99% (active) | 77% (active) | 99% (active) | 99% (active) | 51% | 99% (active) | 99% (active)
